Hit rate of the full screen: of about 310,000 compounds, about 2,200 (0.71%) showed an effect of 50% or more. The effect is printed as a negative number. The sample holds strong results, similar compounds and a random draw of the others, so the mix is not that of the screen.
target: human ether-à-go-go-related gene (hERG) potassium channel (human, UniProt Q12809); assay: primary screen, population patch clamp on CHO cells stably expressing hERG; higher = less effect of the substance
Experimental: Briefly, Chinese hamster ovary (CHO) cells stably expressing the hERG channel were dislodged from tissue culture flasks and dispensed into PPC plates. […] During the recording, background leak currents were estimated by a 100 ms step to -80 mV from an initial holding potential of -70 mV and subtracted from the subsequent current measurement. The campaign was conducted in two phases using slight differences in recording protocol. In the first phase, the initial voltage pulse used a 100 ms step to -30 mV from a holding potential of -70 mV, a 2 s conditioning step to +25 mV, and a 2 s test step to -30 mV. During the second phase of the screen, the potential during the conditioning step was raised to +45 mV. In both phases of the campaign, a secondary voltage pulse was applied using the same parameters as the second phase initial pulse. The initial and secondary pulses were applied in the absence of compound, and upon application of 1 μM and 10 μM test concentrations. Small molecule effects on hERG current density were quantified by […].

human ether-à-go-go-related gene (hERG) potassium channel, sequence (Q12809 whole entry, looked up): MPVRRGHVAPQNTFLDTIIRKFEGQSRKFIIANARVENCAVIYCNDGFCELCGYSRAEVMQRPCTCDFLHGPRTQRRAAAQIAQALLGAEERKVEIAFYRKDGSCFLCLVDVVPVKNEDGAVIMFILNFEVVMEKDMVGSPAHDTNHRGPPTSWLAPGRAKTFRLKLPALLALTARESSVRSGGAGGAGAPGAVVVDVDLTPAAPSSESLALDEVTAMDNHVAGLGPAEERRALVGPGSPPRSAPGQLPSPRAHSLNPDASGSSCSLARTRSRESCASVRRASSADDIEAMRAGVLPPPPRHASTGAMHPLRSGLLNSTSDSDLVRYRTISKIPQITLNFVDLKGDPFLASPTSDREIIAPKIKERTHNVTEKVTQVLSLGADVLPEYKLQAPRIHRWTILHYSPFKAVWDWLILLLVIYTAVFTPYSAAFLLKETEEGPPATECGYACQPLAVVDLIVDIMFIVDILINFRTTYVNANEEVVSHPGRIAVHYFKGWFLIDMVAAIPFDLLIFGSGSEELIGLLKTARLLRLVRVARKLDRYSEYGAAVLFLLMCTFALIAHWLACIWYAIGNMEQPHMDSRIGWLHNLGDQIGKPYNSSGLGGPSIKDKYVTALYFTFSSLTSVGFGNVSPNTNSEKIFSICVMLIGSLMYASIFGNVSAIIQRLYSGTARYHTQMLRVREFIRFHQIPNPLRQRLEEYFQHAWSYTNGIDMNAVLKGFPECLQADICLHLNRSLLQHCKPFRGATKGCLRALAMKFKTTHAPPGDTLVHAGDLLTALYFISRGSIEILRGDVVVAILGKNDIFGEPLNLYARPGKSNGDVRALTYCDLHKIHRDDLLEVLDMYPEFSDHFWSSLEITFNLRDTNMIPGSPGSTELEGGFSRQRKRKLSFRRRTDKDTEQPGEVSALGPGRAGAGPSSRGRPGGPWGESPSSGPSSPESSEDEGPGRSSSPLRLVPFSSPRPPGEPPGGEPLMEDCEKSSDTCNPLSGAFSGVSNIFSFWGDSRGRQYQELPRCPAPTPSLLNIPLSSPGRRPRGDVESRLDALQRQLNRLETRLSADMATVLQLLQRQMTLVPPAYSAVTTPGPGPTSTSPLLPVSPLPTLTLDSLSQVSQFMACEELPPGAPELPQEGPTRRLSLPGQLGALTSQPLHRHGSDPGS

| Compound | hERG current change (%, negative = inhibition) at 1uM [%] |
| --- | --- |
| O=C(COC(=O)C12CC3CC(CC(O)(C3)C1)C2)Nc1ccc(Cl)cc1F | -1.56 |
| CCOC(=O)C1(CCOc2ccccc2)CCN(Cc2ccc(OC)cc2)CC1 | -77.4 |
| COc1ccc(N2CCN(C(=O)CCCSc3nc4ccccc4[nH]3)CC2)cc1 | -29.6 |
| CCC(C(=O)NN1C(=O)c2ccccc2C1=O)c1ccccc1 (stereo not drawn) | 13.8 |
| Cc1ccc(S(=O)(=O)c2cc3c(=O)n4ccccc4nc3n(Cc3ccco3)c2=N)cc1 | -0.218 |
| CC(C)c1ccc(-c2nc(N3CCCCCC3)nc3n[nH]c(N)c23)cc1 | 10.2 |
| Cc1ccc(CS(=O)(=O)Cc2ccc(C(=O)N3CCC4(CC3)OCCO4)o2)cc1 | -1.4 |
| COc1ccc(CCNCC(O)COc2cccc(C(C)=O)c2)cc1OC.O=C(O)C(=O)O (stereo not drawn) | 16 |
| O=c1[nH]c(CN2CCOCC2)nc2cc(Cl)ccc12 | 4.78 |
| Cc1cc(C)n(CC(O)CN(c2ccccc2)S(=O)(=O)c2ccc3ccccc3c2)n1 (stereo not drawn) | 6.41 |
| Cc1c(Cl)cccc1NC(=O)COc1ccc(S(=O)(=O)N2CCOCC2)cc1 | 3.86 |
| Cc1nc(OCc2c(C)noc2C)c2ccccc2n1 | 13.1 |
| COc1ccc(CC2(CO)CCN(C(C)Cc3ccc(Cl)cc3)CC2)cc1 (stereo not drawn) | -80 |
| O=C(CSc1nn(-c2ccc(F)cc2)c(=S)s1)N1CCN(C(=O)c2ccco2)CC1 | -64.6 |
| Cc1ccsc1C(=O)C1CCCN(Cc2ccn[nH]2)C1 (stereo not drawn) | 9.05 |
| COC(=O)c1ccc(SCc2cnc(Cl)s2)cc1 | 7.26 |
| CCCOC(=O)c1ccc(NS(=O)(=O)c2cccs2)cc1 | 8.05 |
| Cc1oc(-c2ccccc2F)nc1CN1CCC(C(=O)NCc2ccco2)CC1 | -9.53 |
| CCN(CC)CCNCC(O)(c1ccc(Cl)cc1)c1ccc(Cl)cc1 | -84.4 |
| CC(=O)N1CCc2cc(Br)cc(S(=O)(=O)CCC(=O)N3CCN(c4ccccn4)CC3)c21 | 6.2 |
| COCCC(=O)N1CCC(Oc2ccc(C(=O)N3C[C@@H]4CCC[C@H]3C4)cc2)CC1 | 5.49 |

| Compound | hERG current change (%, negative = inhibition) at 1uM [%] |
| --- | --- |
| CCN(CC)CCN(Cc1cc2ccc(C)cc2[nH]c1=O)C(=O)NC1CCCCC1 | -23.9 |
| CC(c1ccco1)N(C(=O)COc1ccccc1[N+](=O)[O-])c1ccccn1 (stereo not drawn) | 0.845 |
| COCCCNC(=O)Cn1c(=O)n(CCCCCC(=O)Nc2ccccc2)c(=O)c2sccc21 | 14 |
| COc1ccccc1NC(=O)CN1CCN(CC(=O)Nc2ccc3c(c2)OCO3)CC1 | -67.3 |
| CCOc1ccc2nc(N3CCC(C(=O)N4CCC5(CC4)OCCO5)CC3)sc2c1 | 6.77 |
| O=C(CN1CCN(Cc2ccc(Cl)cc2)C1=O)NCCCN1CCOCC1 | 4.56 |
| CCCC(=O)Nc1c2c(nn1-c1cccc(C)c1C)CS(=O)(=O)C2 | 4.62 |
| Cc1ccc(C(=O)N/C(=C/c2ccc(F)cc2)C(=O)NCc2ccncc2)cc1 | -78.4 |
| C=CCn1c(SCC(=O)C(C)(C)C)nnc1-c1cccs1 | -9.56 |
| CCN(CC(=O)NCc1ccc(Cl)cc1)C(=O)CCC(=O)c1ccc(C)cc1 | -8.96 |
| COc1ccccc1N1CCN(Cc2ccc(Br)cc2)CC1.O=C(O)C(=O)O | -6.63 |
| Cc1nc2sccn2c(=O)c1S(=O)(=O)Nc1ccc(N2CCN(C)CC2)cc1 | 21.4 |
| O=C(CCN1CCN(C/C=C/c2ccccc2)CC1)Nc1ccccc1F.O=C(O)C(=O)O | -81.2 |
| O=C(NCCNC(=O)c1cccnc1)c1ccc(Br)cc1 | 29.6 |
| NS(=O)(=O)c1ccc(CNC(=O)c2cc(-c3cccnc3)nc3ccccc23)cc1 | 14.6 |
| O=C(CSc1nc2ccccc2c(=O)n1Cc1ccco1)NCCN1C(=O)CSC1=O | -56 |
| COc1ccccc1/C=C/CN1CCC(n2nccc2NC(=O)C2CC2)CC1 | -37.8 |
| O=C(Nc1ccnn1C1CCN(C2CCC2)CC1)c1ccccc1Cl | -28.4 |
| O=C(NCCCc1ccccc1)C1CCC(=O)N(Cc2ccc(Cl)cc2)C1 (stereo not drawn) | -6.98 |
| COc1ccc(C(=O)Nc2ccc(S(=O)(=O)N3CCCCC3)cc2)cc1OC | -0.152 |
| CCCCN(C)CCNC(=O)CN1C(=O)CSc2ccc(S(=O)(=O)N3CCCCC3)cc21 | -6.21 |

Reference: publication PMC4336329 (PLoS ONE, 2015)
